Test results as given in PubChem BioAssay (NCATS).
Results filed as inconclusive are left out. Calls of active or inactive are those of the source. Unless noted, calls follow the shape of the dose curve; as a rule, active = well fitted curve in the direction sought with a large enough effect; inconclusive = small, poorly fitted or top-dose-only effect, or another doubt; inactive = no such curve, though single readings can be large; an effect the other way counts as inactive or inconclusive.

Assays:
[1] = biological target: T1, Hexokinase-4 (Homo sapiens) + Glucokinase regulatory protein (Homo sapiens) (UniProt P35557+Q14397); assay: qHTS assay for inhibitors of recombinant human GCK-GKRP interaction: Diaphorase-coupled assay (AID 743205); also: potency is read from the fitted curve at half-maximal effect
T1 sequence (P35557 whole entry, looked up): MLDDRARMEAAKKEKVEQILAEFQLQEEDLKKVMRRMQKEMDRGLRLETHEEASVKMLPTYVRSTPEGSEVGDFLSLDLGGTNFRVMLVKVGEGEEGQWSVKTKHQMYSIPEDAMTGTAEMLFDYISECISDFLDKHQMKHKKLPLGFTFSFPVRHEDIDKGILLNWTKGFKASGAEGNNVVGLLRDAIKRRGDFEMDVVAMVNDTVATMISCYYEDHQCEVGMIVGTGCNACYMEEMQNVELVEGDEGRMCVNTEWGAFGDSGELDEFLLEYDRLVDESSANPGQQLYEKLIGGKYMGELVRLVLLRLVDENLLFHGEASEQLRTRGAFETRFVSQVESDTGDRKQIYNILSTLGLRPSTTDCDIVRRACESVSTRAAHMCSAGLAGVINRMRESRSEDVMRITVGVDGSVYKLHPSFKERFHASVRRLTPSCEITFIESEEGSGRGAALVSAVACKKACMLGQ
T1 sequence (Q14397 whole entry, looked up): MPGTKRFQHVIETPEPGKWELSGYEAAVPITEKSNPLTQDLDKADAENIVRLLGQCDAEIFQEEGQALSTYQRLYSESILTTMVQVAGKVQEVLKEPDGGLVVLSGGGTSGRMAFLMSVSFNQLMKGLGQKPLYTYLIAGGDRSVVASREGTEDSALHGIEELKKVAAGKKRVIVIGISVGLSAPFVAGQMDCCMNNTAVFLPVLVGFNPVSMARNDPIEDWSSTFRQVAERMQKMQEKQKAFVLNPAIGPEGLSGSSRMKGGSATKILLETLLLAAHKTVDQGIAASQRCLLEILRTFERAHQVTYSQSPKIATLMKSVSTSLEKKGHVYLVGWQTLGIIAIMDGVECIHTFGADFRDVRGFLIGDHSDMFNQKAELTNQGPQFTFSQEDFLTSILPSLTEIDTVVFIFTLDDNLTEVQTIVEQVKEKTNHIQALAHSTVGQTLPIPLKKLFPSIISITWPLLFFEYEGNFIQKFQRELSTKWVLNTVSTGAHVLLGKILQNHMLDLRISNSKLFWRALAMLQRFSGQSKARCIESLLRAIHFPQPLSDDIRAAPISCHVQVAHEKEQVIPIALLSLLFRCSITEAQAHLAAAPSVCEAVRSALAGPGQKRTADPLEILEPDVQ
Method in brief: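 Resorufin fluorescence (525/590 nm), read each minute over 30 min, reports GCK activity coupled via G6PDH and diaphorase. Reaction: 10 nM GST-GCK, 10 nM FLAG-GKRP, 5 mM glucose, 0.4 mM ATP, 0.15 mM NADP+, 0.1 mM resazurin.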

[2] = biological target: T1, Hexokinase-4 (Homo sapiens) + Glucokinase regulatory protein (Homo sapiens); assay: qHTS assay for inhibitors of recombinant human GCK-GKRP interaction: ADP-Glo assay (AID 743206); also: potency is read from the fitted curve at half-maximal effect
Method in brief: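 Pin-transferred compounds meet a 15 nM GST-GCK/15 nM FLAG-GKRP/2 uM S6P mix (dispense concentrations). ATP is then added to 0.4 mM final with 5 mM glucose, and the reaction runs 60 min at room temperature. ADP is quantified luminescently.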

[3] = biological target: T1, Hexokinase-4 (Homo sapiens) + Glucokinase regulatory protein (Homo sapiens); assay: qHTS assay for inhibitors of recombinant human GCK-GKRP interaction: HTRF assay (AID 743207); also: potency is read from the fitted curve at half-maximal effect
Method in brief: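 HTRF read-out (ex 320 nm; 615/665 nm emission) after 60 min RT equilibration of 5 nM GST-GCK, 5 nM FLAG-GKRP, 2 uM S6P, compound and anti-FLAG/anti-GST detection antibodies; signal normalized between DMSO wells with and without GCK.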

[4] = qHTS Assay for Identifying Gametocytocidal Compounds (AID 743244); also: potency is read from the fitted curve at half-maximal effect;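 as to max response: % is scaled to controls: 0 for no effect and ±100 for the full control effect; actives lower the fluorescent signal which means gametocytes are killed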; conditions: P. falciparum 3D7 stage III-V gametocytes, alamarBlue, 72 h; max response: active compounds read low
Method in brief: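 A resazurin-based viability read-out was applied to mature P. falciparum gametocytes: 72 h compound treatment, then 24 h dye incubation, with falling fluorescence signalling gametocytocidal effect.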

[5] = qHTS assay for measurement of the activity of small molecule inhibitors on Zika virus induced Caspase-3 activity in human iPSC derived neural progenitor cells (hNPCs) (AID 1224857); also: % of control where 0% means no effect; nearly all actives have a fitted effect of over 65% in size
Method in brief: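 Quantitative HTS format: human iPSC neural progenitors, 1 h compound pretreatment, ZIKV 2 FFU/cell for 6 h at 37 C. Percent inhibition derived from luminescent caspase-3/7 signal between uninfected and infected controls.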

[6] = qHTS assay for measurement of the activity of small molecule inhibitors on Zika virus induced Caspase-3 activity in human astrocytoma cells (AID 1224859);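 also: plate controls were ZIKV-infected untreated cells for no effect and uninfected cells for full effect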
Method in brief: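 Readout is luminescence from Caspase-Glo 3/7 added after a 6 h ZIKV infection (2 FFU/cell) of compound-pretreated (1 h) SNB-19 cells; data expressed as % inhibition versus uninfected and infected wells.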

[7] = Natriuretic polypeptide receptor (hNpr1) antagonism - Pilot counterscreen GloSensor control cell line (AID 1347045; calls by dose curve; also: series mostly up to about 38 µM; % is scaled to controls: 0 for no effect and ±100 for the full control effect)
Method in brief: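 Control counterscreen: luciferase cGMP-biosensor HEK293 cells (no Npr1) received compound for 30 min at room temperature after GloSensor substrate loading. Luminescence was measured before and 20 min after soluble guanylyl cyclase activation by 50 uM nitroprusside.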

[8] = biological target: Atrial natriuretic peptide receptor 1 (Homo sapiens) (UniProt P16066); assay: Natriuretic polypeptide receptor (hNpr1) antagonism - Pilot screen (AID 1347049; calls by dose curve;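 also: agonist-evoked cGMP luminescence read 20 min after hNppA addition; series mostly up to about 58 µM; % is scaled to controls: 0 for no effect and ±100 for the full control effect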)
Atrial natriuretic peptide receptor 1 (Homo sapiens), sequence (P16066 whole entry, looked up): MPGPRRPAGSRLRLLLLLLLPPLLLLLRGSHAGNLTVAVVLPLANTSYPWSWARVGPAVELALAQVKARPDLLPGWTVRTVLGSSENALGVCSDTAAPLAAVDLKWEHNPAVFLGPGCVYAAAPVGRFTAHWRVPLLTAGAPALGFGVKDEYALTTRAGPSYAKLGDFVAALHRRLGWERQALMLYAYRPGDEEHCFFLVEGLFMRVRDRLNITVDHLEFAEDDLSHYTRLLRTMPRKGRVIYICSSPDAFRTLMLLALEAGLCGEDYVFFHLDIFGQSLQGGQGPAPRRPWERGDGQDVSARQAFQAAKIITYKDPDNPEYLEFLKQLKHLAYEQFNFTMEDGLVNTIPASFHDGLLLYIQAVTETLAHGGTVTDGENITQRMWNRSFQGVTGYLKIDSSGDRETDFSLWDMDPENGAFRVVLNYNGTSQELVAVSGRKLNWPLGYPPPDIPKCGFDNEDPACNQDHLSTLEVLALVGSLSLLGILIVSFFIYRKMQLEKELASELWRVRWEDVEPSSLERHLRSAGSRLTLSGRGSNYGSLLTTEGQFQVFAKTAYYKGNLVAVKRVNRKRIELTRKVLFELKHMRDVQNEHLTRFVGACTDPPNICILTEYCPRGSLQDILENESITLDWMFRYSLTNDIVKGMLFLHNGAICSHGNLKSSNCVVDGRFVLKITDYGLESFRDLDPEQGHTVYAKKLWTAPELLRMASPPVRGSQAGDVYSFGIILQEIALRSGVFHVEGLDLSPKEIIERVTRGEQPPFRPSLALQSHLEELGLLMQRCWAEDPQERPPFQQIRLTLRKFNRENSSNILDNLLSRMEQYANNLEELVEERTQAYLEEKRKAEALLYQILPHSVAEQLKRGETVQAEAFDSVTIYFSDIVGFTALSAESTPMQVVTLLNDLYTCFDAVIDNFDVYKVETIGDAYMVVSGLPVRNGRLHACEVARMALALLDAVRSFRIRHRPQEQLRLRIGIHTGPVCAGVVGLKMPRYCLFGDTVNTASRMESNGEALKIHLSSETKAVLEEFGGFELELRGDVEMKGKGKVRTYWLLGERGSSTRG
Method in brief: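 cGMP-sensor HEK293/hNpr1 cells, 1500/well, plated overnight at 37C. 2% GloSensor reagent, 2 h RT. Compound (23 nL pin transfer) 30 min RT, baseline luminescence pre-read. 0.1 nM hNppA, 20 min RT, post-read.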

[9] = biological target: Atrial natriuretic peptide receptor 2 (Homo sapiens) (UniProt P20594); assay: Natriuretic polypeptide receptor (hNpr2) antagonism - Pilot subtype selectivity assay (AID 1347050; calls by dose curve; also: % is scaled to controls: 0 for no effect and ±100 for the full control effect)
Atrial natriuretic peptide receptor 2 (Homo sapiens), sequence (P20594 whole entry, looked up): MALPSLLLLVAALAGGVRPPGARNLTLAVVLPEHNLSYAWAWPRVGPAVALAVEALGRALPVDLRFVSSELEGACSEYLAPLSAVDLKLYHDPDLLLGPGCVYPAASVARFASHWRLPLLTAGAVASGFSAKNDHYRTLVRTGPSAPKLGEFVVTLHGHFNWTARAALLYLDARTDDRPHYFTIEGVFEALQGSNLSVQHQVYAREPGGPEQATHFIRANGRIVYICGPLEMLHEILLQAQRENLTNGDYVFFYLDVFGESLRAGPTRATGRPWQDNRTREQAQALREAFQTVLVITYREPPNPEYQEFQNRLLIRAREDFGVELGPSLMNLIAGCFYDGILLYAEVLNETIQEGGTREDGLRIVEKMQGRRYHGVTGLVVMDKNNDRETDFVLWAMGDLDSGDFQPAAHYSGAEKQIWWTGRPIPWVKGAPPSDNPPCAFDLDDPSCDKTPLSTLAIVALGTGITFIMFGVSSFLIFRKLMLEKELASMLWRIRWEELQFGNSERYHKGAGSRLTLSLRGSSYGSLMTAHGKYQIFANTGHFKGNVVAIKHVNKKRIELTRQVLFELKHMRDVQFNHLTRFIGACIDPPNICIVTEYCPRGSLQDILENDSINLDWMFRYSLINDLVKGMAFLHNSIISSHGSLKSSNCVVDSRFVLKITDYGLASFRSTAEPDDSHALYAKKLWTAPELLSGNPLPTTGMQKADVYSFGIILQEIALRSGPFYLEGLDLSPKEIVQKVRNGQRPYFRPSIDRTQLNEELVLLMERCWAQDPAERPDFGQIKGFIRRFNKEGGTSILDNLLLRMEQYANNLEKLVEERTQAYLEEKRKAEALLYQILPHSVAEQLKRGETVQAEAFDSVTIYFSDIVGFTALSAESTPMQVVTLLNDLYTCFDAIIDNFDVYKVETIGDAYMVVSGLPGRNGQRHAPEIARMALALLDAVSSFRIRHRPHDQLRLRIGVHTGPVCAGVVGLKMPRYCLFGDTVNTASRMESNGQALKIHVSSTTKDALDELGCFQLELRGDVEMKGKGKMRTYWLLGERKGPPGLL
Method in brief: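 Luminescence from a genetically encoded cGMP luciferase biosensor in hNpr2-expressing HEK293 cells is read before and 20 min after adding 1 nM hNppC. Test compounds, in interplate 1:5 titrations, are added 30-50 min ahead of the agonist.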

NCCC1CCCC(CCN)N1 (stereo unspecified)
inactive: Potency [1] | Potency [2] | Potency [3] | max response [4] 30.6% | Potency [5] | Potency [6] | Potency [7] | Potency [8] | Potency [9]

Clc1nccc2c1ccc1ccccc12
inactive: Potency [1] | Potency [2] | Potency [3] | max response [4] 7.1% | Potency [5] | Potency [6] | Potency [7] | Potency [8] | Potency [9]

COc1ccc(-c2ccc(N)[n+](CCCC(=O)O)n2)cc1
inactive: Potency [1] | Potency [2] | Potency [3] | max response [4] 23.8% | Potency [5] | Potency [6] | Potency [7] | Potency [8] | Potency [9]

NCCNS(=O)(=O)c1cccc2c(Cl)cccc12
inactive: Potency [1] | Potency [2] | Potency [3] | Potency [5] | Potency [6] | Potency [7] | Potency [8] | Potency [9]
active: Potency [4] 3.16 µM

O=C(O)C1=CC(=C(c2ccc(O)c(C(=O)O)c2)c2ccc(O)c(C(=O)O)c2)C=CC1=O
inactive: max response [4] 21.2% | Potency [5] | Potency [6] | Potency [7] | Potency [8] | Potency [9]
active: Potency [1] 25.1 µM | Potency [2] 4.47 µM | Potency [3] 2.51 µM

O=C(O)CCC(=O)N1CCCC1C(=O)O (stereo unspecified)
inactive: Potency [1] | Potency [2] | Potency [3] | max response [4] -8.08% | Potency [5] | Potency [6] | Potency [7] | Potency [8] | Potency [9]

CSC(=N)N
inactive: Potency [1] | Potency [2] | Potency [3] | max response [4] 32.5% | Potency [5] | Potency [6] | Potency [7] | Potency [8] | Potency [9]

C=C1C[C@@]23CC[C@H]4[C@@](C)(CCC[C@@]4(C)C(=O)O)[C@@H]2CC[C@]1(O)C3
inactive: Potency [1] | Potency [2] | Potency [3] | max response [4] 31.3% | Potency [5] | Potency [6] | Potency [7] | Potency [8] | Potency [9]

N=C(N)SCCc1cnc[nH]1
inactive: Potency [1] | Potency [2] | Potency [3] | max response [4] 9.89% | Potency [5] | Potency [6] | Potency [7] | Potency [8] | Potency [9]

Nc1nc2c(cnn2CCc2ccccc2)c2nc(-c3ccco3)nn12
inactive: Potency [1] | Potency [2] | Potency [3] | max response [4] -5.77% | Potency [5] | Potency [6] | Potency [7] | Potency [8] | Potency [9]

COC1(C2=NCCN2)COc2ccccc2O1 (stereo unspecified)
inactive: Potency [1] | Potency [2] | Potency [3] | max response [4] 25.5% | Potency [5] | Potency [6] | Potency [7] | Potency [8] | Potency [9]

CCCn1c(=O)c2c(ncn2C)n(CCC)c1=O
inactive: Potency [1] | Potency [2] | Potency [3] | max response [4] 12.3% | Potency [5] | Potency [6] | Potency [7] | Potency [8] | Potency [9]

Brc1c(Br)c(Br)c2[nH]cnc2c1Br
inactive: Potency [1] | Potency [2] | Potency [3] | max response [4] 7.09% | Potency [5] | Potency [6] | Potency [7] | Potency [8] | Potency [9]

CC(=O)[C@H]1CCC2C3CC=C4C[C@@H](OS(=O)(=O)O)CC[C@]4(C)C3CC[C@@]21C (stereo partly specified)
inactive: Potency [1] | Potency [2] | Potency [3] | max response [4] 21.2% | Potency [5] | Potency [6] | Potency [7] | Potency [8] | Potency [9]

COc1cc(C(O)C(=O)O)ccc1O (stereo unspecified)
inactive: Potency [1] | Potency [2] | Potency [3] | max response [4] 20.3% | Potency [5] | Potency [6] | Potency [7] | Potency [8] | Potency [9]

N[C@@H](CCC(=O)N[C@H](CSN=O)C(=O)NCC(=O)O)C(=O)O
inactive: Potency [1] | Potency [2] | Potency [3] | max response [4] 16.7% | Potency [5] | Potency [6] | Potency [7] | Potency [8] | Potency [9]

OC[C@H]1O[C@@H](n2cnc3cncnc32)[C@H](O)[C@@H]1O
inactive: Potency [1] | Potency [2] | Potency [3] | max response [4] 19.7% | Potency [5] | Potency [6] | Potency [7] | Potency [8] | Potency [9]

O=C(OCCN1CCOCC1)C1(c2ccccc2)CCCCC1
inactive: Potency [1] | Potency [2] | Potency [3] | max response [4] 16.2% | Potency [5] | Potency [6] | Potency [7] | Potency [8] | Potency [9]

CC(=O)O[C@H]1Cc2ccccc2N(C(N)=O)c2ccccc21
inactive: Potency [1] | Potency [2] | Potency [3] | max response [4] 18.2% | Potency [5] | Potency [6] | Potency [7] | Potency [8] | Potency [9]

NCCCCN=C(N)N
inactive: Potency [1] | Potency [2] | Potency [3] | max response [4] 3.59% | Potency [5] | Potency [6] | Potency [7] | Potency [8] | Potency [9]

CC(N)(C(=O)O)c1ccc(C(=O)O)cc1 (stereo unspecified)
inactive: Potency [1] | Potency [2] | Potency [3] | max response [4] 12% | Potency [5] | Potency [6] | Potency [7] | Potency [8] | Potency [9]

COc1ccc(CCN(C)CCc2ccc(OC)c(OC)c2)cc1OC
inactive: Potency [1] | Potency [2] | Potency [3] | max response [4] 12.4% | Potency [5] | Potency [6] | Potency [7] | Potency [8] | Potency [9]

c1ccc2nc(C3=NCCN3)ccc2c1
inactive: Potency [1] | Potency [2] | Potency [3] | max response [4] 12% | Potency [5] | Potency [6] | Potency [7] | Potency [8] | Potency [9]

N[C@H](C(=O)O)[C@H]1C[C@@H]1C(=O)O
inactive: Potency [1] | Potency [2] | Potency [3] | max response [4] 18.4% | Potency [5] | Potency [6] | Potency [7] | Potency [8] | Potency [9]
